# Unmarked numbers belong to inactive results. Activity calls are given as the source filed them.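 The calls were made as follows: active = compound whose curve gives half-maximal concentration under 30 µM, top-dose inhibition above a set limit, tight estimate; inactive = the rest.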
# Target: Integrin alpha-4 (Homo sapiens) (UniProt P13612)
# Experiment: VLA-4 allosteric modulator potency, dose response, cell-based, U937, HUTS-21 LIBS antibody, flow cytometry (AID 449766)
# Sequence of Integrin alpha-4 (Homo sapiens) (P13612 whole entry, looked up): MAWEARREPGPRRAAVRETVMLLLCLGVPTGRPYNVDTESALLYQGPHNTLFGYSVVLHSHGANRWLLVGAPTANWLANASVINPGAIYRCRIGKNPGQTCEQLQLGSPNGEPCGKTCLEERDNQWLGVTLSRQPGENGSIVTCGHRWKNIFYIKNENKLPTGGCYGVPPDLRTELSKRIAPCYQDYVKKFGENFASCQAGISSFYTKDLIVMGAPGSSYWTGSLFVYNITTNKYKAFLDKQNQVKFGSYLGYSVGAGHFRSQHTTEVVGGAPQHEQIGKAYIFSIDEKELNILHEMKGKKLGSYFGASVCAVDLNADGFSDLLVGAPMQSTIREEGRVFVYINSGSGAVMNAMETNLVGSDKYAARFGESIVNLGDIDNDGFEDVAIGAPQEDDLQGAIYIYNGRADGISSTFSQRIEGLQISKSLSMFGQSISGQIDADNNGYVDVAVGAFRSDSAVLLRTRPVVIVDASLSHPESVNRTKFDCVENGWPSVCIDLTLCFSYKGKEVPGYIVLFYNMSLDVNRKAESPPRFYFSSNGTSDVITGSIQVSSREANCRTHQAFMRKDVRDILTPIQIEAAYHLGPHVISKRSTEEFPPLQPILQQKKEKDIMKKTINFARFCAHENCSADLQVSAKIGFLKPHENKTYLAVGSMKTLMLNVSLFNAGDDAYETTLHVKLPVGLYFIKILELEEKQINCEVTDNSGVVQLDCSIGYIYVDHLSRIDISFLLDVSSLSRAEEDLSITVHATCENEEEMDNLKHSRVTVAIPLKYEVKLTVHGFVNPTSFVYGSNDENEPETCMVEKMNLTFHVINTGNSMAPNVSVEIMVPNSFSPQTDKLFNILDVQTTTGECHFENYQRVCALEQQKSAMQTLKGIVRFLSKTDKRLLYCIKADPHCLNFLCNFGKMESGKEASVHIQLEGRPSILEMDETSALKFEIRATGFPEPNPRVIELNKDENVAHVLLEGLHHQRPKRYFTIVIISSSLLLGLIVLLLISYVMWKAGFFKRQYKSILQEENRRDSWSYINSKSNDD
SMILES,outcome,inhibition
COc1ccc(C2CC(=O)Nc3cc(OC)c(OC)cc32)cc1Br (stereo not given),inactive,–
Nc1cc(S(=O)(=O)Nc2ccc(Br)cc2)ccc1Cl,inactive,–
Nc1ccc(NS(=O)(=O)c2ccccc2)cc1,inactive,–
CCOc1ccc(C(=O)c2cc([N+](=O)[O-])ccc2N2CCOCC2)cc1,inactive,–
COc1ccc(-c2sc3ccccc3c2-c2ccc(OCCN3CCOCC3)cc2)cc1,inactive,–
COC(=O)[C@@H]1[C@@H](C#N)C2(c3ccccc3-c3ccccc32)N(c2ccc(Cl)cc2)N1C#N,inactive,–
COCCNC(=O)/C(C#N)=C/c1cccc(/C=C(\C#N)C(=O)NCCOC)c1,inactive,–
COc1cccc(C2CC(=O)Nc3cc(OC)c(OC)cc32)c1 (stereo not given),inactive,–
COCCNC(=O)/C(C#N)=C/c1ccc(C(=O)O)cc1,inactive,–
CCOc1ccc(S(=O)(=O)Nc2cc(OC)ccc2OC)cc1,–,-4.93% [at 0.74 µM]
COc1ccc(C)cc1S(=O)(=O)Nc1cccc(C)c1,inactive,–
COc1cccc(-c2sc3ccc(OC)cc3c2-c2ccc(OCCN3CCCC3)cc2)c1,inactive,–
CCCCN1C(=O)C(=O)c2cc(Cl)ccc21,inactive,–
COc1cc2c(cc1OC)C(c1ccc(Br)cc1)CC(=O)N2 (stereo not given),inactive,–
CCCOc1ccccc1C1CC(=O)Nc2cc3c(cc21)OCO3 (stereo not given),inactive,–
COc1cc(NC(=O)c2cc(S(=O)(=O)N3CCCCC3)ccc2N2CCOCC2)cc(OC)c1,inactive,–
O=C(Nc1ccc(OC(F)F)cc1)c1cc(S(=O)(=O)N2CCCCC2)ccc1N1CCOCC1,inactive,–
Nc1cccc(S(=O)(=O)Nc2ccccc2)c1,inactive,–

SMILES,outcome,inhibition
O=C(c1ccccc1)c1cc([N+](=O)[O-])ccc1N1CCOCC1,inactive,–
Cc1ccc(S(=O)(=O)Nc2ccc(N(C)C)cc2)cc1,inactive,–
Cc1ccc(C)c(NC(=O)c2cc(S(=O)(=O)N3CCCCC3)ccc2N2CCOCC2)c1,inactive,–
COc1ccc(S(=O)(=O)Nc2c(F)cccc2F)cc1,inactive,–
Cc1ccc(C(=O)c2cc([N+](=O)[O-])ccc2N2CCOCC2)c(C)c1,inactive,–
CCCCNC(=O)/C(C#N)=C/c1ccc(C(=O)OC)cc1,inactive,–
COCCNC(=O)/C(C#N)=C/c1c(F)cccc1Cl,inactive,–
COc1ccc(-c2sc3cc4c(cc3c2-c2ccc(OCCN3CCOCC3)cc2)OCO4)cc1,inactive,–
COc1ccc(C2=Nn3c(nnc3-c3ccc(OC)cc3)SC2)cc1,inactive,–
CCOCCCNC(=O)/C(C#N)=C/c1cc(Br)c(O)c(Br)c1,inactive,–
O=C(Nc1ccccc1Cl)c1cc(S(=O)(=O)N2CCCCC2)ccc1N1CCOCC1,–,-7.81% [at 0.25 µM]
CCOc1cccc(C2CC(=O)Nc3cc(OC)c(OC)cc32)c1 (stereo not given),inactive,–
O=C(Oc1ccc(F)cc1C(=O)/C=C/c1cccs1)c1cccc([N+](=O)[O-])c1,inactive,–
Cc1ccc(NS(=O)(=O)c2ccc(-c3cnc(C4CC4)o3)cc2)c(C)c1,inactive,–
COc1ccccc1-c1sc2cc3c(cc2c1-c1ccc(OCCN2CCCCC2)cc1)OCO3,inactive,–
Cc1ccc(C(=O)c2cc([N+](=O)[O-])ccc2N2CCOCC2)cc1C,inactive,–
CC(C)Oc1ccccc1C1CC(=O)Nc2cc3c(cc21)OCO3 (stereo not given),inactive,–
